Source: PubChem BioAssay (NCATS)
Unmarked numbers belong to inactive results. Records with an inconclusive call do not appear. Active and inactive are the calls of the source. Unless noted, calls follow the shape of the dose curve; as a rule, active = well fitted curve in either direction with a large enough effect (not every such curve was filed as active); inconclusive = small, poorly fitted or top-dose-only effect, or another doubt; inactive = flat fitted curve, though single readings scatter.

How the values were obtained:
[1] = target: Lysosomal acid glucosylceramidase (Homo sapiens) (UniProt P04062); assay: Glucocerebrosidase-p2 (AID 348; in the data active = potency below about 10 µM; also: potency is read from the fitted curve at half-maximal effect); conditions: purified GBA, blue fluorogenic substrate, 40 min
Chain of Lysosomal acid glucosylceramidase (Homo sapiens) (P04062 whole entry, looked up): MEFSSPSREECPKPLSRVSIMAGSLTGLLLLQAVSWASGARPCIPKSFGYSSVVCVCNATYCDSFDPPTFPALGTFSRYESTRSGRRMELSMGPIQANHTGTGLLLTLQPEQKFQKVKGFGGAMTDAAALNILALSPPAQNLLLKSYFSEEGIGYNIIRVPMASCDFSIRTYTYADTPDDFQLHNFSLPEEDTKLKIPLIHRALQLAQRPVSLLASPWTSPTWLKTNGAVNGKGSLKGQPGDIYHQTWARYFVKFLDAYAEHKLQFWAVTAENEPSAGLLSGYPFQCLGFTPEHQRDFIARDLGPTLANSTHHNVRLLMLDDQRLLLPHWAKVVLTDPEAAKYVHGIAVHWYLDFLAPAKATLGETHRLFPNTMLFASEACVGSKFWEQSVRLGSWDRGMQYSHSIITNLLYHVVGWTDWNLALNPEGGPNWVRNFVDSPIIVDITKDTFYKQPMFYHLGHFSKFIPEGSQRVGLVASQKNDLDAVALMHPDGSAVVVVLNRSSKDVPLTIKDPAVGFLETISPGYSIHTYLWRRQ
How it was run: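 Normal human glucocerebrosidase (0.2 nM) with blue fluorogenic substrate (80 uM final) in citrate/phosphate pH 5.9 with 10mM sodium taurocholate, 0.01% tween-20; 40 min RT, NaOH/glycine stop; fluorescence Ex 365/Em 440; AC50 from a titration from 0.6 nM upwards.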

[2] = AP1 Signaling Pathway (AID 357); conditions: ME-180 AP-1-bla reporter, EGF-induced, beta-lactamase ratio, 5 h; at 7.69 µM (top of the series) unless noted; also: % is scaled to controls: 0 for no effect and ±100 for the full control effect
How it was run: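 Titration-series screen for positive or negative modulators of EC50 EGF-induced signaling in ME-180 cells carrying an AP-1-driven beta-lactamase reporter. After 5 hours at 37 degrees Celsius, CCF4 460nm/530nm emission ratio gave %Activity; AC50 values derived.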

[3] = target: Cytochrome P450 1A2 (Homo sapiens) (UniProt P05177); assay: p450-cyp1a2 (AID 410; calls by dose curve; also: potency is read from the fitted curve at half-maximal effect;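 as to activity change, negative = inhibition: -100% = full effect of reference inhibitor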); conditions: recombinant CYP1A2, luciferin-ME demethylation, luminescence; series mostly up to 11.4 µM
Chain of Cytochrome P450 1A2 (Homo sapiens) (P05177 whole entry, looked up): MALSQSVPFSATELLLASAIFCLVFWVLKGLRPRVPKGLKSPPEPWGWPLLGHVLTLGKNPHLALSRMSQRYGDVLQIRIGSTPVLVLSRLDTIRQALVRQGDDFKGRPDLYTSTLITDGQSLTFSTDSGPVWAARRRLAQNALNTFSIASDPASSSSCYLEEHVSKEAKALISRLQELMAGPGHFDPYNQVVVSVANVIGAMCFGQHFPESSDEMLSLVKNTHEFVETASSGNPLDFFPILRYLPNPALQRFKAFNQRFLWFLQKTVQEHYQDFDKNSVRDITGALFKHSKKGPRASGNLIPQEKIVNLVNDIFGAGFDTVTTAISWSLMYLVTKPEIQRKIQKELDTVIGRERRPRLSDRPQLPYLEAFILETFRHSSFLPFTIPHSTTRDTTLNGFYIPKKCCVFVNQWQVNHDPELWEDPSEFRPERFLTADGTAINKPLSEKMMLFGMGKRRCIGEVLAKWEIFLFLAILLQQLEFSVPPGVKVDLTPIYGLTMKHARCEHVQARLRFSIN
How it was run: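 O-Demethylation of luciferin 6' methyl ether by human CYP1A2 is monitored as luciferase luminescence. Substrate sits at Km (100uM); enzyme is 20nM. Values are scaled to 57 uM furafylline as maximal inhibition.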

[4] = NFAT Signaling Pathway (AID 444); conditions: Jurkat NFAT-bla M1, carbachol, beta-lactamase ratio, 5 h; at 7.69 µM (top of the series) unless noted;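 also: carbachol stimulus at about its EC50 of 1 µM final; % is scaled to controls: 0 for no effect and ±100 for the full control effect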
How it was run: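 Read-out: CCF4 FRET ratio (460 nm/530 nm) after 1 h RT dye loading, used for %activity and AC50 from titration series. Cells: Jurkat NFAT-β-lactamase/M1 line, treated with compound plus 1 uM carbachol for 5 h, 37 °C.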

[5] = Stat Signaling Pathway (AID 446); conditions: ME-180 (cervical carcinoma) SIE beta-lactamase reporter, IL-6 stimulated, 5 h; at 7.69 µM (top of the series) unless noted;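 also: ME-180 cervical cancer cells given 40 pM IL-6 alongside compound; SIE-controlled beta-lactamase reporter measured as 460/530 nm FRET emission ratio; % is scaled to controls: 0 for no effect and ±100 for the full control effect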
How it was run: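 Emission at 460 and 530 nm (excitation 405 nm) reports SIE-controlled beta-lactamase in ME-180 cells. Cells received compound with 40 pM IL-6 for 5 hrs at 37 C; data scaled between 300 pM IL-6 and 125 nM JAK-inhibitor controls.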

[6] = target: Glucocorticoid receptor (Homo sapiens) (UniProt P04150); assay: GR-GFP Redistribution (AID 450;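 active = compounds whose dose series gives a full or clear partial fitted curve of increased nuclear translocation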; also: potency is read from the fitted curve at half-maximal effect); conditions: U2OS GR-GFP nuclear translocation, laser cytometry, 2 h
Chain of Glucocorticoid receptor (Homo sapiens) (P04150 whole entry, looked up, the tested form may be a part): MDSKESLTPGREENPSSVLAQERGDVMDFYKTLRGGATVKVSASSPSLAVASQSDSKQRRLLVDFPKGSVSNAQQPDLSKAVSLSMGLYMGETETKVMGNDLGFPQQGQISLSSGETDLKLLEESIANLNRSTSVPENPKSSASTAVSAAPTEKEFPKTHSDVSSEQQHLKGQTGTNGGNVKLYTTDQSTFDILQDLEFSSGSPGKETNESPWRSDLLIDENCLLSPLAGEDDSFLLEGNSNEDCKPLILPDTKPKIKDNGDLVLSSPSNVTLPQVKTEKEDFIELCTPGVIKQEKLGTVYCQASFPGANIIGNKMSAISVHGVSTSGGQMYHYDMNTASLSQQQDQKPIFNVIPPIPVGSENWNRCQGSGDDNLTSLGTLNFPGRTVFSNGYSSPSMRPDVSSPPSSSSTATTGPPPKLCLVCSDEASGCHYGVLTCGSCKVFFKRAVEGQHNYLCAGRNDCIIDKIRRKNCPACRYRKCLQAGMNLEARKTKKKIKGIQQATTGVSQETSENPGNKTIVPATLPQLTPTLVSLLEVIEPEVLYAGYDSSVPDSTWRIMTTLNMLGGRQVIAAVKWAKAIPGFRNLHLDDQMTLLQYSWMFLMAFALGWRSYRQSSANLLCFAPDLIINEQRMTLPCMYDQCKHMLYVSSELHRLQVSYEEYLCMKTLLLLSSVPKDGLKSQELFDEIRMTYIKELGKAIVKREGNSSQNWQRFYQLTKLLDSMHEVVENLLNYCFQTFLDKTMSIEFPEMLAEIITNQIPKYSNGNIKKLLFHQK

[7] = target: Glucocorticoid receptor (Homo sapiens) (UniProt P04150); assay: GR-EFC Redistribution (AID 451; calls by dose curve; also: potency is read from the fitted curve at half-maximal effect); conditions: CHO-K1 GR-EFC translocation, beta-gal luminescence, 2 h
How it was run: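 Translocation of GR-ED fusion to nuclear EA restores b-gal, read by luminescence after 1 h room-temperature detection. Engineered CHO-K1 biosensor cells, 1,000/well, exposed 2 h at 37 C to titrations up to 46 uM final.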

[8] = target: Mitogen-activated protein kinase 10 (Mus musculus) (UniProt Q61831); assay: JNK3 AlphaScreen Assay (AID 530); conditions: JNK3 lysate, c-Jun phosphorylation; series mostly up to 11.4 µM;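 also: kinase came from lysate of stimulated human HepG2 cells; signal reports phosphorylation of biotinylated GST-cJun 1-79 at Ser73 with 10 µM ATP; % is scaled to controls: 0 for no effect and ±100 for the full control effect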
How it was run: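 qHTS titrations with 15 min compound pre-incubation before adding ATP (10 uM final). Read-out: AlphaScreen of Ser73-phosphorylated biotin-GST-cJun using HepG2 lysate JNK3 activated by IL-1β and TNFα.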

[9] = target: 3',5'-cyclic-AMP phosphodiesterase 4B (Homo sapiens) (UniProt Q07343); assay: qHTS Assay for Inhibitors of PDE-IV (AID 607; active = well fitted activation curve with a large enough effect in the main read-out, with a control signal flat, not every such curve was filed as active; also: % of control where 0% means no effect); conditions: HEK293 ACTOne CNG channel cells, membrane potential fluorescence; series mostly up to 22.9 µM
Chain of 3',5'-cyclic-AMP phosphodiesterase 4B (Homo sapiens) (Q07343 whole entry, looked up): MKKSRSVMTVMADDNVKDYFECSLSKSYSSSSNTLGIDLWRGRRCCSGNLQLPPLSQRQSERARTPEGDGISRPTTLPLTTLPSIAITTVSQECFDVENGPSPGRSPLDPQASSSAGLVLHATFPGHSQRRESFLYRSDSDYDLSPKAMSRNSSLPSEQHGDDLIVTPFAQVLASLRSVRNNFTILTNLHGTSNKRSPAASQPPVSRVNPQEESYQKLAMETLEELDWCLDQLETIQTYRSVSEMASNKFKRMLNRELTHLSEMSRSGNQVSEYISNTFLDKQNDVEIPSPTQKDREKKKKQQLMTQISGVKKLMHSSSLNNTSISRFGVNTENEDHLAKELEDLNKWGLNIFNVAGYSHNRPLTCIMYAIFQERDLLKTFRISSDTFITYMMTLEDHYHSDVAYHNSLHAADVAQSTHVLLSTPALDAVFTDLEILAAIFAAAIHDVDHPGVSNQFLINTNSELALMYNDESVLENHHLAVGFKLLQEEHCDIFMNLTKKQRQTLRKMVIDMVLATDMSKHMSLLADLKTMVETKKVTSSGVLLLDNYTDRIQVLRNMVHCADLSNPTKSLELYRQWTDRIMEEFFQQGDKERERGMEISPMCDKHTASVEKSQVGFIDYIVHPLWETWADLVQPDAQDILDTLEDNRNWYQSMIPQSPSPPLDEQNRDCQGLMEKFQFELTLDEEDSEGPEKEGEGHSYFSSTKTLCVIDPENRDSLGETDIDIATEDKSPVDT
How it was run: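 The readout is membrane depolarisation from a cAMP-sensing CNG channel, detected with a potential dye at ex 535/em 590. Cells were HEK293-derived (endogenous PDE-IV) at 1000 cells/well, titrated up to 22.9 uM final.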

[10] = target: Cytochrome P450 3A4 (Homo sapiens) (UniProt P08684); assay: qHTS Assay for Inhibitors and Substrates of Cytochrome P450 3A4 (AID 884; active = well fitted curve in the direction sought with a large enough effect; an effect the other way counts as inactive or inconclusive; also: potency is read from the fitted curve at half-maximal effect; nearly all actives have a fitted effect of over 50% in size); conditions: recombinant CYP3A4, Luciferin-PPXE luminescence; series mostly up to 57.1 µM
Chain of Cytochrome P450 3A4 (Homo sapiens) (P08684 whole entry, looked up): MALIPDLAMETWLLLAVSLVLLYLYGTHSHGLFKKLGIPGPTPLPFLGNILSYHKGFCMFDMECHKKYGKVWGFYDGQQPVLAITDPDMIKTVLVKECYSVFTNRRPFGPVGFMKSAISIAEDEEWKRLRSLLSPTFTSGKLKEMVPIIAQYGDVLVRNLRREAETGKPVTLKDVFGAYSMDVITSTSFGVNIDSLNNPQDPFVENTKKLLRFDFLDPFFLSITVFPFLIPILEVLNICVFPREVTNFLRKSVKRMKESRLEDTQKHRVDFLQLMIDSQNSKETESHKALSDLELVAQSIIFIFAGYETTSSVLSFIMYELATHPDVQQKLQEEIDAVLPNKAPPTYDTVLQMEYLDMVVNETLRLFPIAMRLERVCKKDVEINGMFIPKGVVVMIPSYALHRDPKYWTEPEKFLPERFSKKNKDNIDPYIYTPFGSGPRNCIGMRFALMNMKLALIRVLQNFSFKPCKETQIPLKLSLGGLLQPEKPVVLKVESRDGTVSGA
How it was run: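 Luminescent readout of luciferin produced by CYP3A4 (20 nM) dealkylation of Luciferin-PPXE, 25 uM (its KM). NADPH-driven reaction ran 60 min at RT after 10 min compound preincubation; data scaled to 57 uM ketoconazole as 100% inhibition.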

[11] = target: Cytochrome P450 2C19 (Homo sapiens) (UniProt P33261); assay: qHTS Assay for Inhibitors and Substrates of Cytochrome P450 2C19 (AID 899; active = well fitted curve in the direction sought with a large enough effect; an effect the other way counts as inactive or inconclusive; also: nearly all actives have a fitted effect of over 60% in size; also: potency is read from the fitted curve at half-maximal effect); conditions: recombinant CYP2C19, luciferin-H EGE luminescence; series mostly up to 11.4 µM
Chain of Cytochrome P450 2C19 (Homo sapiens) (P33261 whole entry, looked up): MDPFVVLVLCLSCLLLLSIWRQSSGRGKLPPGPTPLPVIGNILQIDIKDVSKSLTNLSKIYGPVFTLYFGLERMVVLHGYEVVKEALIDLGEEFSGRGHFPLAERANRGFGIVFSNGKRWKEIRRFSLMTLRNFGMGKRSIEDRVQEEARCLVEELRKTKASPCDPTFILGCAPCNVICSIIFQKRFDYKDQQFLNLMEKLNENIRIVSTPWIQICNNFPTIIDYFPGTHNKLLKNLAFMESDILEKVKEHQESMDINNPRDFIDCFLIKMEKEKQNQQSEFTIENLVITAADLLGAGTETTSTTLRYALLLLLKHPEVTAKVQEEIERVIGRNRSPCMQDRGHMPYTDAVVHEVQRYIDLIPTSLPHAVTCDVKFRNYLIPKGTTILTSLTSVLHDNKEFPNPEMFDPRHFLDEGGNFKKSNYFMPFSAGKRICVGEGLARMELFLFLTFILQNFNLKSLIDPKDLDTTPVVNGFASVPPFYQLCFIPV
How it was run: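 Reactions contain 5nM enzyme, 10uM Luciferin-H EGE (KM) and 50mM KPO4; compound preincubates 10 min at 37C, NADPH regeneration starts turnover for 60 min. Luminescence after detection reagent gives activity.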

[12] = target: Cytochrome P450 3A4 (Homo sapiens) (UniProt P08684); assay: qHTS Assay for Activators of Cytochrome P450 3A4 (AID 885; active = well fitted curve in the direction sought with a large enough effect; an effect the other way counts as inactive or inconclusive; also: nearly all actives have a fitted effect of over 65% in size); conditions: recombinant CYP3A4, Luciferin-PPXE luminescence, 60 min; series mostly up to 11.4 µM
How it was run: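 Activators are scored by enhanced luminescence from CYP3A4 conversion of luciferin-PPXE (25uM, equal to KM) to luciferin, after 60 min at RT with an NADPH-regenerating system.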

[13] = target: Cytochrome P450 2D6 (Homo sapiens) (UniProt P10635); assay: qHTS Assay for Inhibitors and Substrates of Cytochrome P450 2D6 (AID 891; active = well fitted curve in the direction sought with a large enough effect; an effect the other way counts as inactive or inconclusive; also: nearly all actives have a fitted effect of over 60% in size; also: potency is read from the fitted curve at half-maximal effect); conditions: recombinant CYP2D6, luciferin-ME EGE luminescence; series mostly up to 11.4 µM
Chain of Cytochrome P450 2D6 (Homo sapiens) (P10635 whole entry, looked up): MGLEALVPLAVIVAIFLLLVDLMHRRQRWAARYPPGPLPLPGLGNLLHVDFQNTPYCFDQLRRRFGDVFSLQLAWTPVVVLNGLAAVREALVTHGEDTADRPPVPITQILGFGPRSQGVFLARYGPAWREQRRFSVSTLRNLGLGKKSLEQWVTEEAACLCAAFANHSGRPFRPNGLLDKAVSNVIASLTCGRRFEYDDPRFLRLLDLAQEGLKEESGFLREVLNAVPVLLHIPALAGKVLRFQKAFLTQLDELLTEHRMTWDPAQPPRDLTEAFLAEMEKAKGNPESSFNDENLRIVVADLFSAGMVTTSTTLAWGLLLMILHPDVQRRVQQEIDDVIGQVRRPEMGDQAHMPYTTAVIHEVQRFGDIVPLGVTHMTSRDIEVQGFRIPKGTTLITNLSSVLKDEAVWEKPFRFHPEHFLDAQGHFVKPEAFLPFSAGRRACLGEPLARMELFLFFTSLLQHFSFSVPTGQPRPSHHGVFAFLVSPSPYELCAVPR
How it was run: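 Luminescent read-out of luciferin formed by 5 nM human CYP2D6 demethylating 30 uM Luciferin-ME EGE (Km level) over 60 min at room temperature after NADPH regeneration addition. Data normalized to full inhibition by 1.43 uM quinidine.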

| Compound | Potency [1] | activity change, negative = inhibition [2] | activity change, negative = inhibition [3] | activity change, negative = inhibition [4] | activity, negative = inhibition [5] | Potency [6] | Potency [7] | Potency [8] | Potency [9] | Potency [10] | Potency [11] | Potency [3] | Potency [12] | Potency [13] |
| --- | --- | --- | --- | --- | --- | --- | --- | --- | --- | --- | --- | --- | --- | --- |
| Cn1c(=O)c2[nH]c(CCCCc3nc4c([nH]3)c(=O)n(C)c(=S)n4C)nc2n(C)c1=S | > 11.4 µM | 1.54% | -13.8% [at 2.29 µM] | -2.84% | -5.06% | > 46 µM | > 9.22 µM | inactive | inactive | 1.26 µM (active) | inactive | – | – | – |
| c1ccc2c(c1)-c1nc3ccccc3cc1[C@H]2N1CCOCC1 | > 11.4 µM | -6.79% | – | -6.28% | 7.66% | > 46 µM | > 9.22 µM | inactive | inactive | 2.51 µM (active) | – | 1.26 µM (active) | inactive | – |
| [O-][n+]1c(CN2CCCCC2)nc2cccc3c2c1-c1ccccc1-3 | > 11.4 µM | -8.04% | – | 26.2% | 6.89% | > 46 µM | > 9.22 µM | inactive | inactive | – | – | 1.58 µM (active) | inactive | – |
| CC1(CC(=O)O)O[C@H]2CCCCC[C@H]2O1 (stereo not given in full) (tested in a mixture with another compound) | > 11.4 µM | 8.96% | – | -4.93% | 5.55% | > 46 µM | > 9.22 µM | inactive | inactive | – | – | inactive | inactive | – |
| CN(C)c1ccc(/C=N\NC(=O)c2cnc3ccccc3c2)cc1 | > 11.4 µM | -12.8% | – | 1.4% | -7.11% | > 46 µM | > 9.22 µM | inactive | inactive | – | – | 1.58 µM (active) | inactive | – |
| NCCSCc1ccccc1Cl | > 11.4 µM | 1.67% | – | -5.94% | 2.36% | > 46 µM | > 9.22 µM | inactive | inactive | – | – | 3.16 µM (active) | inactive | 3.16 µM (active) |
| Nc1ccccc1SCc1csc(-c2ccc(Cl)cc2)n1 | > 11.4 µM | -17.2% | – | -25.4% | -11.2% | > 46 µM | > 9.22 µM | inactive | inactive | – | 0.501 µM (active) | 0.631 µM (active) | inactive | – |
| COc1cc2c(cc1OC)C(CCN)=NCC2 | > 11.4 µM | 7.92% | – | -11.2% | 8.17% | > 46 µM | > 9.22 µM | inactive | inactive | – | inactive | 5.01 µM (active) | inactive | – |
| O=C(CSC1=NCCN1)Nc1ccccc1 | > 11.4 µM | 15% | – | -6.05% | -2.98% | > 46 µM | > 9.22 µM | inactive | inactive | – | – | 3.98 µM (active) | inactive | 1.58 µM (active) |
| Cc1ccc(C)c(NC(=O)NCc2ccc(Cl)cc2)c1 | > 11.4 µM | 4.89% | – | -4.37% | 8.15% | > 46 µM | > 9.22 µM | inactive | inactive | – | 1.58 µM (active) | 0.794 µM (active) | inactive | 3.98 µM (active) |
| CC1(C)[C@@H]2CC[C@@](C)(C2)[C@H]1OC(=O)c1ccccc1C(=O)O | > 11.4 µM | -1.12% | – | 4.7% | -3.05% | > 46 µM | > 9.22 µM | inactive | inactive | – | inactive | inactive | inactive | inactive |
| CC(C)(C)CC(C)(C)c1ccc(O)c(C[N+](C)(C)[O-])c1 | > 11.4 µM | 0.484% | -17.9% [at 2.29 µM] | 17.3% | 0.425% | > 46 µM | > 9.22 µM | inactive | inactive | – | – | – | inactive | – |
| COc1ncc2nc(-c3cc(F)cc(F)c3)c(=O)n(C[C@H]3CCCO3)c2n1 | > 11.4 µM | -0.553% | – | -10.9% | -4.03% | > 9.22 µM | > 46 µM | inactive | inactive | – | – | 3.16 µM (active) | inactive | – |
| NS(=O)(=O)c1ccc(N=Nc2nc3[nH]c(=O)[nH]c(=O)c3[nH]2)cc1 | 8.51 µM (active) | -5.25% | – | 13.6% | 21.2% | > 46 µM | > 9.22 µM | inactive | inactive | – | – | inactive | inactive | – |
